{
  "source": "PubChem BioAssay (NCI)",
  "note": "The panel holds about 83,000 compounds, 20% with a hit somewhere; the sample as a whole holds those more often.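 Testing used 96-well plates and a 48-hour single-concentration exposure. Example: -40 means 40% of the starting cells died.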 The source made the active and inactive calls. Rule for the calls: active = growth percent below 10; inactive = the rest.",
  "data": [
    {"test_system": "MALME-3M melanoma", "experiment": "NCI-60 one-dose screen, 48 h (100 = growth as untreated, 0 = no growth, -100 = all killed)", "conditions": "10 µM unless noted", "values": [
      {"smiles": "C[C@H](c1nc2ccc(C#N)cc2[nH]1)[C@H]1CC[C@H]2[C@@H]3CCC4=CC(=O)CC[C@]4(C)[C@H]3CC[C@]12C", "growth": "85.6% (inactive)"},
      {"smiles": "O=c1cc(C(F)(F)F)c2cc(-c3cc4ccccc4c(=O)o3)c(O)cc2o1", "growth": "91.5% (inactive)"},
      {"smiles": "Nc1ccc(-c2ccncc2)cc1NC(=O)N1CCCC1", "growth": "69.9% (inactive)"},
      {"smiles": "COc1cccc(-c2cn3nc(-c4cn(C)c5ccccc45)sc3n2)c1", "growth": "84.1% (inactive)"},
      {"smiles": "CC(C)(C)c1ccc(S(=O)(=O)Oc2ccc(-c3sc4cc(OS(=O)(=O)c5ccc(C(C)(C)C)cc5)ccc4c3C(=O)c3ccc(OCCN4CCCCC4)cc3)cc2)cc1", "growth": "107% (inactive)"},
      {"smiles": "CCN(CC)CCn1c2ccc(OC)cc2c2sc3cc(O)ccc3c(=O)c21", "growth": "34.1% (inactive)"},
      {"smiles": "C=C1C(=O)O[C@H]2[C@H]1CC/C(COC(=O)NCc1ccc(Cn3c(=O)sn(-c4ccc(I)cc4)c3=O)cc1)=C\\CC[C@@]1(C)O[C@@H]21", "growth": "82.3% (inactive)"},
      {"smiles": "O=C(Nc1nc(Cl)nc(Nc2ccc(N3CCOCC3=O)cc2)n1)c1ccc(Cl)s1", "growth": "88.3% (inactive)"},
      {"smiles": "COc1cc(OC)c2c(=O)c3c(CC=C(C)C)cc(OC)c(O)c3oc2c1", "growth": "114% (inactive)"},
      {"smiles": "O=S(=O)(Nc1cc(Sc2nc3ccccc3s2)c(O)c2ccccc12)c1ccc2ccccc2c1", "growth": "102% (inactive)"},
      {"smiles": "Nc1cccc(-c2ccc(COc3ccc(CC4SC(=O)NC4=O)cc3)cc2)c1", "note": "(stereo not drawn)", "growth": "42.5% (inactive)"},
      {"smiles": "COc1ccc(-c2nc(SCC(=O)Nc3nc4ccc(C)cc4s3)[nH]c(=O)c2C#N)cc1OC", "growth": "103% (inactive)"},
      {"smiles": "C=C1C(=O)O[C@@H]2C3C(=C(C)CC[C@@H]12)CC1O[C@]13C", "note": "(stereo partly drawn)", "growth": "77.6% [6.75 µM] (inactive)"},
      {"smiles": "COc1cccc(CNc2c3ccccc3nc3ccccc23)c1OC", "growth": "50.6% (inactive)"},
      {"smiles": "Nc1c(Cl)cc(/C=C2\\C=Cc3ccccc32)cc1Cl", "growth": "119% (inactive)"},
      {"smiles": "CSc1ccc2c3c(n(C[C@H](O)CO)c(=O)c2c1)-c1ccccc1C3=O", "growth": "74.4% (inactive)"},
      {"smiles": "COc1cc(-c2ccc[nH]2)[nH]c1/C=C1\\N=C(C)C(CC(=O)OCC(C)(C)C)=C1C", "growth": "-76.3% (active)"},
      {"smiles": "Brc1ccc(Nc2nc(Nc3cnc4ccccc4c3)c3[nH]cnc3n2)cc1", "growth": "105% (inactive)"},
      {"smiles": "CS(=O)(=O)Nc1cc(-c2ccc3ncnc(Nc4ccc(F)c(Cl)c4)c3c2)ccc1Cl", "growth": "53.4% (inactive)"},
      {"smiles": "CSc1ccc2c3c(n(CCCn4ccnc4)c(=O)c2c1)-c1ccccc1C3=O", "growth": "87.8% (inactive)"},
      {"smiles": "O=C(/C=C/c1cn(-c2ccccc2)nc1-c1ccccc1)CCC(=O)NO", "growth": "104% (inactive)"},
      {"smiles": "O=C(/C=C/c1ccccc1)c1cccc2ccccc12", "growth": "68.8% (inactive)"},
      {"smiles": "CCOC(=O)/C=C1\\S/C(=N\\Nc2cc(=O)[nH]c3ccc(Br)cc23)N(c2ccccc2)C1=O", "growth": "82% (inactive)"},
      {"smiles": "CC(=O)c1ccc(-n2cc(CN3CCN(c4cc5c(cc4F)c(=O)c(C(=O)O)cn5C4CC4)CC3)nn2)cc1", "growth": "94.9% (inactive)"},
      {"smiles": "CS(=O)(=O)Nc1cc(-c2ccc3ncnc(Nc4ccc(OCc5ccccn5)c(Cl)c4)c3c2)cnc1Cl", "growth": "-35.7% (active)"},
      {"smiles": "COc1ccc2c(c1)c(-c1nc(-c3ccc4ccccc4c3)cs1)cn2C", "growth": "149% (inactive)"},
      {"smiles": "CCOC(=O)c1c(C)nc2ccccc2c1/C=C/c1ccc(F)cc1", "growth": "98.7% (inactive)"},
      {"smiles": "CC1(C)N=C(N)N=C(N)N1c1ccc(S(=O)(=O)Nc2nccs2)cc1", "growth": "99.3% (inactive)"},
      {"smiles": "COC(=O)c1sccc1-c1cc(O)c(C(=O)Nc2ccccc2)s1", "growth": "84.5% (inactive)"},
      {"smiles": "CCOC(=O)NC(=S)n1oc(=O)c2ccccc21", "growth": "95.4% (inactive)"},
      {"smiles": "O=C1CCC(C(=O)N/N=C/c2cc(F)ccc2F)N1", "note": "(stereo not drawn)", "growth": "95.1% (inactive)"},
      {"smiles": "COc1ccccc1/C=C/C(=O)Nc1ccc(F)cc1", "growth": "95.9% (inactive)"},
      {"smiles": "COc1ccc(/C=N/Nc2c3ccccc3nc3ccccc23)cc1", "growth": "105% (inactive)"},
      {"smiles": "O=[N+]([O-])c1ccccc1Sc1ccccc1[N+](=O)[O-]", "growth": "92.4% (inactive)"},
      {"smiles": "C[C@@H]1CN(c2cnc(C(=O)Nc3cc(F)cc4cccnc34)cn2)C[C@H](C)N1", "growth": "65.2% (inactive)"},
      {"smiles": "CC1(C)CC[C@]23CC[C@]4(C)[C@H](CC[C@@H]5[C@@]6(C)C/C(=C/O)C(=O)C(C)(C)[C@@H]6CC[C@]54C)[C@H]2[C@H]1OC3", "growth": "104% (inactive)"},
      {"smiles": "c1cc(OCCCCCOc2cccc(-c3nc4ccccc4[nH]3)c2)cc(-c2nc3ccccc3[nH]2)c1", "growth": "-13.6% (active)"},
      {"smiles": "O=CN1N=C(c2cccc(Nc3ccnc4cc(Cl)ccc34)c2)CC1c1ccc(Cl)cc1", "note": "(stereo not drawn)", "growth": "44.4% (inactive)"},
      {"smiles": "COc1ccc(/C=C2\\c3cc(OC)c(OC)c(OC)c3CC[C@@H]2O)cc1F", "growth": "70.2% (inactive)"}
    ]},
    {"test_system": "MDA-MB-231 breast", "experiment": "NCI-60 one-dose screen, 48 h (100 = growth as untreated, 0 = no growth, -100 = all killed)", "conditions": "10 µM unless noted", "values": [
      {"smiles": "C[C@H](c1nc2ccc(C#N)cc2[nH]1)[C@H]1CC[C@H]2[C@@H]3CCC4=CC(=O)CC[C@]4(C)[C@H]3CC[C@]12C", "growth": "70.1% (inactive)"},
      {"smiles": "O=c1cc(C(F)(F)F)c2cc(-c3cc4ccccc4c(=O)o3)c(O)cc2o1", "growth": "85.7% (inactive)"},
      {"smiles": "Nc1ccc(-c2ccncc2)cc1NC(=O)N1CCCC1", "growth": "120% (inactive)"},
      {"smiles": "COc1cccc(-c2cn3nc(-c4cn(C)c5ccccc45)sc3n2)c1", "growth": "85.6% (inactive)"},
      {"smiles": "CC(C)(C)c1ccc(S(=O)(=O)Oc2ccc(-c3sc4cc(OS(=O)(=O)c5ccc(C(C)(C)C)cc5)ccc4c3C(=O)c3ccc(OCCN4CCCCC4)cc3)cc2)cc1", "growth": "103% (inactive)"},
      {"smiles": "CCN(CC)CCn1c2ccc(OC)cc2c2sc3cc(O)ccc3c(=O)c21", "growth": "54.1% (inactive)"},
      {"smiles": "C=C1C(=O)O[C@H]2[C@H]1CC/C(COC(=O)NCc1ccc(Cn3c(=O)sn(-c4ccc(I)cc4)c3=O)cc1)=C\\CC[C@@]1(C)O[C@@H]21", "growth": "73.5% (inactive)"},
      {"smiles": "O=C(Nc1nc(Cl)nc(Nc2ccc(N3CCOCC3=O)cc2)n1)c1ccc(Cl)s1", "growth": "88.3% (inactive)"},
      {"smiles": "COc1cc(OC)c2c(=O)c3c(CC=C(C)C)cc(OC)c(O)c3oc2c1", "growth": "91.1% (inactive)"},
      {"smiles": "O=S(=O)(Nc1cc(Sc2nc3ccccc3s2)c(O)c2ccccc12)c1ccc2ccccc2c1", "growth": "71.1% (inactive)"},
      {"smiles": "Nc1cccc(-c2ccc(COc3ccc(CC4SC(=O)NC4=O)cc3)cc2)c1", "note": "(stereo not drawn)", "growth": "73.4% (inactive)"},
      {"smiles": "COc1ccc(-c2nc(SCC(=O)Nc3nc4ccc(C)cc4s3)[nH]c(=O)c2C#N)cc1OC", "growth": "97.9% (inactive)"},
      {"smiles": "C=C1C(=O)O[C@@H]2C3C(=C(C)CC[C@@H]12)CC1O[C@]13C", "note": "(stereo partly drawn)", "growth": "93.5% [6.75 µM] (inactive)"},
      {"smiles": "COc1cccc(CNc2c3ccccc3nc3ccccc23)c1OC", "growth": "41.9% (inactive)"},
      {"smiles": "Nc1c(Cl)cc(/C=C2\\C=Cc3ccccc32)cc1Cl", "growth": "113% (inactive)"},
      {"smiles": "CSc1ccc2c3c(n(C[C@H](O)CO)c(=O)c2c1)-c1ccccc1C3=O", "growth": "108% (inactive)"},
      {"smiles": "COc1cc(-c2ccc[nH]2)[nH]c1/C=C1\\N=C(C)C(CC(=O)OCC(C)(C)C)=C1C", "growth": "-57.2% (active)"},
      {"smiles": "Brc1ccc(Nc2nc(Nc3cnc4ccccc4c3)c3[nH]cnc3n2)cc1", "growth": "53.8% (inactive)"},
      {"smiles": "CS(=O)(=O)Nc1cc(-c2ccc3ncnc(Nc4ccc(F)c(Cl)c4)c3c2)ccc1Cl", "growth": "54.3% (inactive)"},
      {"smiles": "CSc1ccc2c3c(n(CCCn4ccnc4)c(=O)c2c1)-c1ccccc1C3=O", "growth": "91.4% (inactive)"},
      {"smiles": "O=C(/C=C/c1cn(-c2ccccc2)nc1-c1ccccc1)CCC(=O)NO", "growth": "105% (inactive)"},
      {"smiles": "O=C(/C=C/c1ccccc1)c1cccc2ccccc12", "growth": "55.1% (inactive)"},
      {"smiles": "CCOC(=O)/C=C1\\S/C(=N\\Nc2cc(=O)[nH]c3ccc(Br)cc23)N(c2ccccc2)C1=O", "growth": "86.2% (inactive)"},
      {"smiles": "CC(=O)c1ccc(-n2cc(CN3CCN(c4cc5c(cc4F)c(=O)c(C(=O)O)cn5C4CC4)CC3)nn2)cc1", "growth": "97.1% (inactive)"},
      {"smiles": "CS(=O)(=O)Nc1cc(-c2ccc3ncnc(Nc4ccc(OCc5ccccn5)c(Cl)c4)c3c2)cnc1Cl", "growth": "2.29% (active)"},
      {"smiles": "COc1ccc2c(c1)c(-c1nc(-c3ccc4ccccc4c3)cs1)cn2C", "growth": "80.2% (inactive)"},
      {"smiles": "CCOC(=O)c1c(C)nc2ccccc2c1/C=C/c1ccc(F)cc1", "growth": "75.9% (inactive)"},
      {"smiles": "CC1(C)N=C(N)N=C(N)N1c1ccc(S(=O)(=O)Nc2nccs2)cc1", "growth": "103% (inactive)"},
      {"smiles": "COC(=O)c1sccc1-c1cc(O)c(C(=O)Nc2ccccc2)s1", "growth": "91.5% (inactive)"},
      {"smiles": "CCOC(=O)NC(=S)n1oc(=O)c2ccccc21", "growth": "96.8% (inactive)"},
      {"smiles": "O=C1CCC(C(=O)N/N=C/c2cc(F)ccc2F)N1", "note": "(stereo not drawn)", "growth": "111% (inactive)"},
      {"smiles": "COc1ccccc1/C=C/C(=O)Nc1ccc(F)cc1", "growth": "88.6% (inactive)"},
      {"smiles": "COc1ccc(/C=N/Nc2c3ccccc3nc3ccccc23)cc1", "growth": "93.9% (inactive)"},
      {"smiles": "O=[N+]([O-])c1ccccc1Sc1ccccc1[N+](=O)[O-]", "growth": "105% (inactive)"},
      {"smiles": "C[C@@H]1CN(c2cnc(C(=O)Nc3cc(F)cc4cccnc34)cn2)C[C@H](C)N1", "growth": "37.7% (inactive)"},
      {"smiles": "CC1(C)CC[C@]23CC[C@]4(C)[C@H](CC[C@@H]5[C@@]6(C)C/C(=C/O)C(=O)C(C)(C)[C@@H]6CC[C@]54C)[C@H]2[C@H]1OC3", "growth": "97.6% (inactive)"},
      {"smiles": "c1cc(OCCCCCOc2cccc(-c3nc4ccccc4[nH]3)c2)cc(-c2nc3ccccc3[nH]2)c1", "growth": "19.6% (inactive)"},
      {"smiles": "O=CN1N=C(c2cccc(Nc3ccnc4cc(Cl)ccc34)c2)CC1c1ccc(Cl)cc1", "note": "(stereo not drawn)", "growth": "30.2% (inactive)"},
      {"smiles": "COc1ccc(/C=C2\\c3cc(OC)c(OC)c(OC)c3CC[C@@H]2O)cc1F", "growth": "28.8% (inactive)"}
    ]}
  ]
}
